Sampled rows, rich in hits. Any-hit rate of the full collection: about 4.1%.
DAX1 inh-1 – blocks DAX1 repression of SF-1 activated StAR promoter | HEK293T StAR-luciferase reporter, SF-1/DAX-1 repression relief | inhibition, % at 6.8 µM | 1.1% of 370,000 active | AID 652010;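 active means inhibition above the mean over all tested compounds plus 3 SD, cut at about 3.6% in these data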;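 further: higher inhibition means more luminescence from relief of DAX-1 repression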
hgDAF-12 ag – agonists of H. glycines DAF-12 nuclear receptor; activation, % at 6.8 µM; 1.8% of 370,000 active; AID 687014; HEK293 GAL4-hgDAF12 UAS-luciferase reporter, agonist luminescence; normalized to butyrate control;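 active means activation above a cutoff set at the mean of all screened compounds plus 3 SD, cut at about 10% in these data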
DAX1 inh-2 – inhibitors of human orphan nuclear receptor DAX1 (NR0B1). 0.99% of 340,000 active. AID 504766. P51843. HEK293 Gal4-DAX1 luciferase reporter, luminescence. inhibition, % at 6.75 µM;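 active means inhibition above the mean over all tested compounds plus 3 SD, cut at about 4.2% in these data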;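 further: inhibition shows as a rise in luminescence from relieved DAX1 repression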
ssDAF-12 act – activators of S. stercoralis DAF-12 nuclear receptor; HEK293 ssDAF-12/GRIP1 lit1-tk-luc reporter, luminescence; % of 3 µM dafachronic acid response; activation, % at 6.8 µM; 1% of 370,000 active; AID 652126;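 active means activation above the mean over all tested compounds plus 3 SD, cut at about 0.9% in these data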
hcDAF-12 act – activators of H. contortus DAF-12 nuclear receptor | HEK293 hcDAF-12 lit1-tk-luc reporter, luminescence; 0% DMSO, 100% Δ7-dafachronic acid | activation, % at 6.8 µM | 1.4% of 370,000 active;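 active means activation above the mean of all tested compounds plus 3 SD, cut at about 5.5% in these data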
LXR ag – LXR-beta agonism as hcDAF-12 counter-screen; shares compounds with hcDAF-12 act; HEK293 Gal4-LXR tk-luc reporter, luminescence, 24 h; normalized: DMSO 0%, positive control 100%; activation, % at 6.8 µM; 3,400 tested, under 10 active; AID 743027;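 active means mean percent activation of the reporter above a cutoff set as the average over tested compounds plus their standard deviation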
Target sequence (P55055 whole entry, looked up, the tested form may be a part): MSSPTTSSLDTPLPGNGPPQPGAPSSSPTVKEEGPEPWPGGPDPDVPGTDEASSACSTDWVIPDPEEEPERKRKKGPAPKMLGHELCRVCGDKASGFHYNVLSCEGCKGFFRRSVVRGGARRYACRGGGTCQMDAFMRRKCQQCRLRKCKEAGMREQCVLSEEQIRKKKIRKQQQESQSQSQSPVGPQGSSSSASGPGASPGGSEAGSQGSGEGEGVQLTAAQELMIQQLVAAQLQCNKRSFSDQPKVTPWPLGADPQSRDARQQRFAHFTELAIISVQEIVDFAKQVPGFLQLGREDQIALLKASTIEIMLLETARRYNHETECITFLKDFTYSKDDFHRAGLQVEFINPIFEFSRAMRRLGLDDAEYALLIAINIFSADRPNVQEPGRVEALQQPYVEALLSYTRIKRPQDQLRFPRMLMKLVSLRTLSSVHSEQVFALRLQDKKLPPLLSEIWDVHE
hcDAF12 conf – confirmation of H. contortus DAF-12 agonists; shares compounds with hcDAF-12 act; HEK293 hcDAF-12 lit1-tk-luc reporter, luminescence; % of Δ7-dafachronic acid response; activation, % at 6.8 µM; 61% of 3,400 active; AID 743032;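 active means mean activation across triplicate tests above the threshold derived from the earlier primary screen, cut at about 5.5% in these data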
Each line names hits and unclear results; the compound was inactive in the other large screens (follow-up assays come after a bar, where shown); ! = not active in a repeat.

O=C(Nc1ccccc1)c1cn2ccccc2n1	hcDAF-12 act 7.0 | LXR ag inactive | hcDAF12 conf inactive
Nc1ccn([C@@H]2O[C@H](CNCc3ccc(Oc4cc(-n5cccn5)ncn4)cc3)[C@@H](O)[C@H]2O)c(=O)n1	none
O=C(COC(=O)CN1C(=O)C2CCCCC2C1=O)Nc1ccc(S(=O)(=O)N2CCOCC2)cc1 (stereo not given)	ssDAF-12 act 1.5, hcDAF-12 act 8.9 | LXR ag inactive | hcDAF12 conf inactive
CCOC(=O)Nc1ccc2c(c1)[C@@]1(CC(=O)N(CC(C)C)C1c1ccccc1)C(=O)N2C (stereo not given in full)	none (no result: DAX1 inh-2)
C/C(CC(=O)NCc1ccccc1)=N\NC(N)=S	none
Cc1ccc(NC(=O)O/N=C/c2ccc(F)cc2)cc1	none
Cc1ccc(/C=N/Nc2ccc(C(=O)O)cc2)s1	none
COCCCNc1nc2c(-c3cccc(C)c3)nnn2c2ccccc12	hcDAF-12 act 6.9 | LXR ag inactive | hcDAF12 conf inactive
CN(C)CCn1c(NC(=O)c2ccc(Cl)cc2)nc2ccccc21	DAX1 inh-1 3.8, hcDAF-12 act 7.1 | LXR ag inactive | hcDAF12 conf 9.9
COc1ccc(C(OCC(O)CN2CCC(O)CC2)c2ccc(OC)cc2)cc1 (stereo not given)	hcDAF-12 act 10.2 | LXR ag inactive | hcDAF12 conf inactive
O=C(Nc1ccc(NC(=O)c2cc3ccccc3o2)cc1)c1ccco1	none
O=C(CCNS(=O)(=O)c1ccc2ccccc2c1)NCCOc1ccccc1	none
O=c1[nH]cnc2nn(C3OC(CO)C(O)C3O)nc12 (stereo not given)	none (no result: DAX1 inh-2)
C(/C=C/c1ccccc1)=N/N1CCN(c2ccccc2)CC1	none
Cc1ccc(CNC(=O)Cc2csc(Nc3nc(=S)[nH]c4ccccc34)n2)cc1	none (no result: DAX1 inh-2)
Clc1nnc(N/N=C/c2ccccc2)c2ccccc12	ssDAF-12 act 1.2, hcDAF-12 act 7.3 | LXR ag inactive | hcDAF12 conf 11
CCN1CCN(c2ccc(S(=O)(=O)N3CCOCC3)cc2NC(=O)C(C)Oc2ccc(Cl)cc2)CC1 (stereo not given)	none
Cc1ccc(C(=O)Nc2cccnc2Cl)cc1Cl	DAX1 inh-2 6.0, hcDAF-12 act 8.0 | LXR ag inactive | hcDAF12 conf inactive
CC(C)CCN1C(=O)COc2ccccc2C1c1nnnn1-c1ccc2c(c1)OCCO2 (stereo not given)	none (no result: DAX1 inh-2)
Cc1ccc(/C=N/Nc2nnc(Cl)c3ccccc23)cc1	ssDAF-12 act 3.7, hcDAF-12 act 11 | LXR ag inactive | hcDAF12 conf 18
Cc1nc(N2CCCCC2C)c2nnn(Cc3ccccc3)c2n1 (stereo not given)	none (no result: DAX1 inh-2)
O=P1(O)C=C(c2ccccc2)OC(c2ccccc2)=C1	ssDAF-12 act 1.4, hcDAF-12 act 9.9 | LXR ag inactive | hcDAF12 conf 11.2
COc1ccc2c(c1)NC(=O)[C@@]2(CCN1C(=O)c2ccccc2C1=O)c1[nH]c2ccccc2c1CCN1C(=O)c2ccccc2C1=O	none (no result: DAX1 inh-1, DAX1 inh-2)
O=C(CSc1nccc2ccccc12)N1CCN(c2ccccn2)CC1	hcDAF-12 act 8.2 | LXR ag inactive | hcDAF12 conf inactive
CN(Cc1ccccc1Cl)C(=O)CN1C(=O)C2(OCCCO2)c2ccccc21	none (no result: DAX1 inh-2)
Cc1ccccc1-c1cccc2[nH]c3c(c12)CCN1C(=O)[C@H]2[C@H](C)ON(C)[C@H]2C[C@@H]31	none (no result: DAX1 inh-2)
O=c1c2ccccc2cnn1-c1ccc(Br)cc1	DAX1 inh-1 3.9, hgDAF-12 ag 15.6, ssDAF-12 act 2.1, hcDAF-12 act 11.2 | LXR ag inactive | hcDAF12 conf 12.1
Cc1ccc2nc(-c3cc(-c4ccccc4)no3)cn2c1	hgDAF-12 ag 12, hcDAF-12 act 8.1 | LXR ag inactive | hcDAF12 conf inactive
O=C(Nc1ccccc1)OCCN1C(=O)CCC12CCC(c1ccc(Cl)cc1)CC2 (stereo not given)	none (no result: DAX1 inh-2)
CCCCN1CCS(=O)(=O)N(Cc2ccc(Cl)cc2)C(C(=O)OC)C1 (stereo not given)	none (no result: DAX1 inh-2)
O=C(Nc1ccc2c(c1)OCCO2)C(c1ccncc1)n1c(=O)c(-c2cc3ccccc3[nH]2)nc2ccccc21 (stereo not given)	hgDAF-12 ag 12, ssDAF-12 act 1.6, hcDAF-12 act 8.8 (no result: DAX1 inh-2) | LXR ag inactive | hcDAF12 conf 15
Cc1ccc(N/N=C2\CS(=O)(=O)N(C)c3ccsc32)cc1	DAX1 inh-2 10.7, ssDAF-12 act 1.2, hcDAF-12 act 10.1 | LXR ag inactive | hcDAF12 conf 8.7
COC(=O)c1ccc(N=NN2CCCCCC2)cc1	none
S=C(NCCN1CCOCC1)Nc1ccc(Br)cc1	hcDAF-12 act 6.9 | LXR ag inactive | hcDAF12 conf inactive
Clc1ccccc1-c1nc(-c2ccncc2)no1	hcDAF-12 act 7.2! | LXR ag inactive | hcDAF12 conf inactive
Cc1cc(SCC(=O)c2cccs2)nc2ccccc12	hcDAF-12 act 8.8 | LXR ag inactive | hcDAF12 conf inactive
C/C(N)=C(/C#N)C(=O)CSc1nnnn1-c1ccc(C)cc1	hcDAF-12 act 7.0 | LXR ag inactive | hcDAF12 conf inactive
COc1ccc(NCC(=O)N/N=C/C=C\c2ccccc2)cc1	hcDAF-12 act 7.6 | LXR ag inactive | hcDAF12 conf inactive
CCn1cc(C(=O)N2CCN(Cc3ccc(C)cc3)CC2)c(=O)c2ccc(C)nc21	none (no result: DAX1 inh-2)
O=C(CC1OC(=O)c2ccccc21)NCC1COc2ccccc2O1 (stereo not given)	none
O=C1C=CC(=O)N1c1ccc2ccccc2c1	hcDAF-12 act 7.4 | LXR ag inactive | hcDAF12 conf inactive
Nc1cccn2c(-c3ccc(Cl)c(Cl)c3)cnc12	DAX1 inh-1 4.0, ssDAF-12 act 1.1, hcDAF-12 act 9.5 | LXR ag inactive | hcDAF12 conf 13
O=C(Nc1nccs1)c1cnc2sccn2c1=O	ssDAF-12 act 1.5, hcDAF-12 act 8.5 | LXR ag inactive | hcDAF12 conf 7.6
Cc1cccc(N2CN=c3s/c(=C\c4ccccn4)c(=O)n3C2)c1	hcDAF-12 act 10 | LXR ag inactive | hcDAF12 conf inactive
CCCCc1nc2cc(C(=O)N3CCC(OC)CC3)ccc2o1	none
C[C@@H]1CN([C@H](C)CO)S(=O)(=O)c2ccc(C#CC3CCCC3)cc2O[C@H]1CN(C)C(=O)Cc1ccccc1	none
CNc1cnn(-c2ccc(C)cc2)c(=O)c1Cl	hcDAF-12 act 8.1 | LXR ag inactive | hcDAF12 conf 9.1
COc1ccc(S(=O)(=O)Nc2ccccc2C(=O)N2CCOCC2)cc1Cl	none
CCCS(=O)(=O)Nc1c(C(=O)OC)[nH]c2ccccc12	hcDAF-12 act 10 | LXR ag inactive | hcDAF12 conf inactive
COc1ccc(CNCC#Cc2cccnc2)c(OC)c1	none (no result: DAX1 inh-2)
CCCn1c(C)cc(C(=O)CN2C(=O)c3ccccc3C2=O)c1C	hgDAF-12 ag 11, ssDAF-12 act 0.9, hcDAF-12 act 9.7 | LXR ag inactive | hcDAF12 conf 12
O=C(N/N=C/c1ccc(Br)s1)c1ccco1	none
Clc1ccccc1-c1nc(-c2cccnc2)no1	ssDAF-12 act 1.3, hcDAF-12 act 8.1 | LXR ag inactive | hcDAF12 conf 8.1
Cc1cc(NCc2ccccn2)nc2ccccc12	none

Compound activity (PubChem BioAssay)
